Here are results for 8 molecules from PubChem BioAssay (NCI).

Experiment in all cases: NCI-60 one-dose screen, 48 h (100 = growth as untreated, 0 = no growth, -100 = all killed)
One assay has as its system SR leukemia. Particulars: 10 µM unless noted.
The next assay relates to RPMI-8226 leukemia. Particulars: 10 µM unless noted.
For the next assay, the system named is OVCAR-8 ovarian. Particulars: 10 µM unless noted.
The next assay has as its system OVCAR-5 ovarian. The conditions noted are these: 10 µM unless noted.
A further assay concerns OVCAR-4 ovarian. The conditions noted are these: 10 µM unless noted.
The next assay concerns SK-OV-3 ovarian. The conditions noted are these: 10 µM unless noted.
For the next assay, the system named is IGROV1 ovarian. Particulars: 10 µM unless noted.
For the next assay, the system named is OVCAR-3 ovarian. Particulars: 10 µM unless noted.
The next assay concerns HS 578T breast. Particulars: 10 µM.
The subject of a further assay is NCI/ADR-RES ovarian. Particulars: 10 µM unless noted.
For a further assay, the system named is T-47D breast. The conditions noted are these: 10 µM unless noted.
A further assay relates to BT-549 breast. Particulars: 10 µM unless noted.
The next assay concerns MDA-MB-435 melanoma. The conditions noted are these: 10 µM unless noted.
The subject of another assay is SW-620 colon. Particulars: 10 µM unless noted.
The test system of a further assay is MCF7 breast. The conditions noted are these: 10 µM unless noted.
The next assay relates to HCT-116 colon. Particulars: 10 µM unless noted.
Another assay concerns HCC-2998 colon. Particulars: 10 µM unless noted.
A further assay deals with KM12 colon. Particulars: 10 µM unless noted.

The structures appear in SMILES notation. About 83,000 compounds went through this panel and 20% of them were active in at least one assay; those are over-represented in the sample as a whole.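 Cells were grown in 96-well plates and exposed to the test compound at a single concentration for 48 hours; results are reported as percent growth, with values below 10 considered active.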 Values without a mark were called inactive. Active and inactive are the calls of the source.

With `CCOC(=O)C1=C(C)NC(SCc2nnc(-c3ccc(Cl)cc3)o2)=NC1c1ccc(Br)cc1` (centres undefined), the growth is 38.8% with SR leukemia; 38.4% in the assay with RPMI-8226 leukemia; 72.7% with OVCAR-8 ovarian; 93.9% in the assay with OVCAR-5 ovarian; 69.6% in the assay on OVCAR-4 ovarian; 82% with SK-OV-3 ovarian. In addition, the growth in the assay with IGROV1 ovarian is 65.5%; with OVCAR-3 ovarian it was 77.5%; with HS 578T breast, 87.1%; with NCI/ADR-RES ovarian, 67.5%; with T-47D breast it was 48%; in the assay on BT-549 breast, 79.8%. In addition, the growth is 65.1% in the assay on MDA-MB-435 melanoma; 91% in the assay with SW-620 colon; 44.8% in the assay on MCF7 breast; 48.6% in the assay with HCT-116 colon; 91.2% in the assay with HCC-2998 colon; 76% in the assay with KM12 colon.
As for `CCN(CC)CCNc1c(C)cc(CO)c(Cl)c1C`, the growth in the assay on SR leukemia was 104%; with RPMI-8226 leukemia it was 105%; in the assay on OVCAR-8 ovarian it was 90.3%; in the assay with OVCAR-5 ovarian it was 117%; in the assay with OVCAR-4 ovarian, 103%; with SK-OV-3 ovarian, 120%. The growth in the assay with IGROV1 ovarian was 64.8%; in the assay with OVCAR-3 ovarian, 117%; in the assay on HS 578T breast it was 107%; with NCI/ADR-RES ovarian it was 101%; in the assay with T-47D breast, 112%; in the assay on BT-549 breast it was 104%. In addition, the growth with MDA-MB-435 melanoma was 106%; with SW-620 colon it was 105%; in the assay with MCF7 breast it was 75%; in the assay with HCT-116 colon, 104%; with HCC-2998 colon, 107%; in the assay with KM12 colon it was 113%.
With `Clc1ccc(Nc2ncnc3c2sc2ncccc23)c(Cl)c1`, the growth in the assay on SR leukemia was 9.78% (active); in the assay with RPMI-8226 leukemia it was 30%; in the assay on OVCAR-8 ovarian, 4.31% (active); with OVCAR-5 ovarian, 59.5%; with OVCAR-4 ovarian, 84.9%; in the assay with SK-OV-3 ovarian, 25.5%. Moreover, the growth in the assay with IGROV1 ovarian was 70.4%; in the assay on OVCAR-3 ovarian, 55.5%; in the assay on HS 578T breast, 95.8%; in the assay with NCI/ADR-RES ovarian, 15%; with T-47D breast, 36.7%; in the assay on BT-549 breast, 44.6%. Besides, the growth with MDA-MB-435 melanoma is 36.3%; in the assay with SW-620 colon, 47.9%; in the assay on MCF7 breast it was 18.4%; in the assay with HCT-116 colon, 27.6%; with HCC-2998 colon, 59.6%; in the assay with KM12 colon it was 50.8%.
Take `COc1cc(-c2n/c(=C\c3c(O)[nH]c4cc(Cl)ccc34)cc3c2=Nc2ccccc2-3)cc(OC)c1OC`: the growth in the assay on SR leukemia was 36.8%; with RPMI-8226 leukemia, 84.6%; in the assay on OVCAR-8 ovarian, 59.3%; in the assay with OVCAR-5 ovarian, 102%; in the assay on OVCAR-4 ovarian it was -1.32% (active); in the assay on SK-OV-3 ovarian, 59.4%. Besides, the growth in the assay with IGROV1 ovarian is 25.2%; in the assay on OVCAR-3 ovarian, 58.1%; in the assay on HS 578T breast, 50%; with NCI/ADR-RES ovarian, 84.1%; with T-47D breast it was 67.2%; in the assay with BT-549 breast it was 45.2%. Also, the growth in the assay on MDA-MB-435 melanoma is 66.2%; in the assay on SW-620 colon it was 41.5%; in the assay with MCF7 breast, 55.7%; in the assay with HCT-116 colon, 52.9%; with HCC-2998 colon, 93.1%; with KM12 colon it was 51.8%.
For the molecule `O=C(Oc1c(Cl)c(Cl)c(Cl)c(Cl)c1Cl)C1CCCN1C(=O)OCc1ccccc1` (centres undefined), the growth is 30.1% in the assay with SR leukemia; 6.32% (active) with RPMI-8226 leukemia; 34.7% with OVCAR-8 ovarian; 94.9% in the assay on OVCAR-5 ovarian; 51% in the assay on OVCAR-4 ovarian; 46.4% in the assay on SK-OV-3 ovarian. In addition, the growth with IGROV1 ovarian was 37.3%; in the assay with OVCAR-3 ovarian, 79.1%; in the assay with HS 578T breast, 73.2%; in the assay on NCI/ADR-RES ovarian, 27.6%; in the assay on T-47D breast, 2.01% (active); in the assay with BT-549 breast, 54.9%. Moreover, the growth in the assay with MDA-MB-435 melanoma was 84.2%; with SW-620 colon, 22.2%; with MCF7 breast, 29.6%; in the assay with HCT-116 colon, 15.9%; in the assay with HCC-2998 colon it was 49.1%; in the assay on KM12 colon, 23.6%.
In the case of `Cc1ccc(NC(=O)c2nc(S(C)(=O)=O)oc2-c2ccc(F)cc2)cc1Nc1ccc2ncn(C)c(=O)c2c1`, the growth was -12.5% (active) with SR leukemia; 19.3% in the assay on RPMI-8226 leukemia; 30.6% in the assay on OVCAR-8 ovarian; 102% in the assay on OVCAR-5 ovarian; 104% with OVCAR-4 ovarian; 107% in the assay with SK-OV-3 ovarian. In addition, the growth in the assay with IGROV1 ovarian was 61.4%; in the assay with OVCAR-3 ovarian, -58.5% (active); in the assay on HS 578T breast, 106%; in the assay with NCI/ADR-RES ovarian, 96.2%; in the assay with T-47D breast it was -9.98% (active); in the assay with BT-549 breast, 66.3%. Besides, the growth with MDA-MB-435 melanoma was 69.4%; in the assay with SW-620 colon it was -6.67% (active); with MCF7 breast, 52.5%; in the assay with HCT-116 colon it was -10.8% (active); with HCC-2998 colon it was 99.7%; with KM12 colon, 59.2%.
Turning to `CC[C@H](Nc1nc(N)nc(N)c1Cl)c1nc2cccc(NCc3ccc(C(=O)NO)cc3)c2c(=O)n1-c1ccccc1`, the growth was -5.94% (active) in the assay with SR leukemia; 3.83% (active) in the assay with RPMI-8226 leukemia; -29.1% (active) with OVCAR-8 ovarian; 21.9% in the assay with OVCAR-5 ovarian; 5.36% (active) in the assay with OVCAR-4 ovarian; -14.4% (active) in the assay with SK-OV-3 ovarian. In addition, the growth is -46.6% (active) with IGROV1 ovarian; -22.1% (active) in the assay with OVCAR-3 ovarian; 20.9% in the assay on HS 578T breast; 81.8% in the assay with NCI/ADR-RES ovarian; 6.8% (active) with T-47D breast; 37.4% in the assay on BT-549 breast. In addition, the growth in the assay with MDA-MB-435 melanoma was -51.2% (active); in the assay on SW-620 colon, 19.9%; in the assay with MCF7 breast, 13%; in the assay on HCT-116 colon, -63.6% (active); with HCC-2998 colon, -14.4% (active); with KM12 colon, -38.3% (active).
For the molecule `COc1ccc(/C(=C\c2cc(OC)c(OC)c(OC)c2)C(=O)N2CCCNCC2)cc1`, the growth is 103% with SR leukemia; 107% with RPMI-8226 leukemia; 103% in the assay on OVCAR-8 ovarian; 111% with OVCAR-5 ovarian; 112% in the assay with OVCAR-4 ovarian; 103% in the assay with SK-OV-3 ovarian. Further, the growth in the assay with IGROV1 ovarian was 113%; in the assay with OVCAR-3 ovarian it was 116%; with HS 578T breast, 107%; in the assay on NCI/ADR-RES ovarian, 112%; in the assay with T-47D breast, 93.1%; in the assay on BT-549 breast, 114%. The growth was 111% in the assay with MDA-MB-435 melanoma; 108% in the assay on SW-620 colon; 97.3% in the assay on MCF7 breast; 104% in the assay on HCT-116 colon; 99.8% in the assay with HCC-2998 colon; 110% in the assay with KM12 colon.
